Results on 18 molecules are retold here after PubChem BioAssay (NCATS).

Records with an inconclusive call do not appear. A call without a number means that no potency is given here. Calls of active or inactive are those of the source. The call rests on the fitted dose curve; in most records, active means well fitted cell-killing curve with a large enough effect; inconclusive means small, poorly fitted or top-dose-only effect; inactive means flat fitted curve, though single readings scatter.
Further: nearly all actives have a fitted effect of over 55% in size.
Potency means the concentration at half of the fitted maximal effect.

One experiment is described as follows: Cell Viability - LYMP2-019 (AID 973). The note with it: LYMP2-019 lymphoblastoid cell line viability; series mostly up to 92.2 µM. Summed up:
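Human lymphoblastoid cells were seeded at 2500 cells/well, preincubated 5 hr at 37 C, then exposed to compounds for 24 hr at 37 C in complete medium. Intracellular ATP was measured by CellTiter-Glo luminescence; AC50 from Hill fits.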
On to `Cc1cc(Nc2ccc(O)cc2)ccc1N`, for which the Potency is 39.8 µM (active). Same read-out and setting: with `CN(C)c1ccc(C2(c3ccc(N(C)C)cc3)OC(=O)c3cc(N(C)C)ccc32)cc1` the entry was “inactive”; with `CO[C@H]1/C=C/O[C@@]2(C)Oc3c(C)c(O)c4c(O)c(c5c(c4c3C2=O)NC2(CCN(CC(C)C)CC2)N=5)=NC(=O)/C(C)=C\C=C\[C@H](C)[C@H](O)[C@@H](C)[C@@H](O)[C@@H](C)[C@H](OC(C)=O)[C@@H]1C`, “inactive”; with `O=C(OCC(COC(=O)c1ccccc1)(COC(=O)c1ccccc1)COC(=O)c1ccccc1)c1ccccc1`, “inactive”. The same measure, in the same setting: with `CC(=O)Nc1ccc(C(=O)CCl)cc1` the figure was 5.01 µM (active); with `Nc1ccc2cc3ccccc3cc2c1`, “inactive”. Same read-out and setting: with `c1ccc2c(c1)-c1cccc3c1c-2cc1ccccc13` the entry was “inactive”; with `O=C=Nc1ccc(Cc2ccc(N=C=O)cc2)cc1`, “inactive”; with `O=[N+]([O-])c1cc([N+](=O)[O-])c2ccc(S(=O)(=O)O)cc2c1O`, “inactive”. With `Cc1cc(O)c(C(C)(C)C)cc1Sc1cc(C(C)(C)C)c(O)cc1C`, the Potency is 39.8 µM (active). The same measure, in the same setting: with `CCC(C)Nc1ccc(NC(C)CC)cc1` (centres undefined) the figure was 5.01 µM (active); with `CNc1ccc(O)cc1`, 3.98 µM (active). On the same count and under the same terms, with `C=CC(=O)OCCOCCOC(=O)C=C` the figure was 25.1 µM (active). On the same count and under the same terms, with `c1ccc2c(c1)ccc1cc3c(ccc4ccccc43)cc12` the entry was “inactive”.

For `C=C(C)c1ccccc1`, the Potency entry was “inactive”. Take `O=C1OC(O)C(C(Cl)Cl)=C1Cl` (centres undefined): the Potency is 25.1 µM (active).

A short description of the next experiment: Cell Viability - LYMP2-021 (AID 974).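 Further: compound exposure lasts 24 hours at 37 °C.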 As to conditions: LYMP2-021 lymphoblastoid cells viability; series mostly up to 92.2 µM. The procedure, abridged:
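Human lymphoblastoid cells (2500/well) were preincubated 5 hr at 37 C, then exposed to compounds for 24 hr at 37 C in complete medium. Intracellular ATP was read by CellTiter-Glo luminescence; AC50 came from Hill-equation fits of concentration-response data.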
In the case of `Cc1cc(Nc2ccc(O)cc2)ccc1N`, the Potency is 50.1 µM (active). Still for that read-out and setting: with `CN(C)c1ccc(C2(c3ccc(N(C)C)cc3)OC(=O)c3cc(N(C)C)ccc32)cc1` the entry was “inactive”; with `CO[C@H]1/C=C/O[C@@]2(C)Oc3c(C)c(O)c4c(O)c(c5c(c4c3C2=O)NC2(CCN(CC(C)C)CC2)N=5)=NC(=O)/C(C)=C\C=C\[C@H](C)[C@H](O)[C@@H](C)[C@@H](O)[C@@H](C)[C@H](OC(C)=O)[C@@H]1C`, “inactive”.

On to `O=C(OCC(COC(=O)c1ccccc1)(COC(=O)c1ccccc1)COC(=O)c1ccccc1)c1ccccc1`, for which the Potency result was “inactive”.

Take `CC(=O)Nc1ccc(C(=O)CCl)cc1`: the Potency was 5.01 µM (active). Regarding `Nc1ccc2cc3ccccc3cc2c1`, the Potency result is “inactive”. On the same count and under the same terms, with `c1ccc2c(c1)-c1cccc3c1c-2cc1ccccc13` the entry was “inactive”. Consider `O=C=Nc1ccc(Cc2ccc(N=C=O)cc2)cc1`, for which the Potency result is “inactive”. `O=[N+]([O-])c1cc([N+](=O)[O-])c2ccc(S(=O)(=O)O)cc2c1O`: the Potency result is “inactive”. On the same count and under the same terms, with `Cc1cc(O)c(C(C)(C)C)cc1Sc1cc(C(C)(C)C)c(O)cc1C` the figure was 31.6 µM (active). On the same count and under the same terms, with `CCC(C)Nc1ccc(NC(C)CC)cc1` (centres undefined) the figure was 3.98 µM (active); with `CNc1ccc(O)cc1`, 3.98 µM (active); with `C=CC(=O)OCCOCCOC(=O)C=C`, 15.8 µM (active). The same measure, in the same setting: with `O=C1OC2(c3cc(Br)c(O)c(Br)c3Oc3c2cc(Br)c(O)c3Br)c2c(Cl)c(Cl)c(Cl)c(Cl)c21` the entry was “inactive”. Consider `c1ccc2c(c1)ccc1cc3c(ccc4ccccc43)cc12`, for which the Potency entry was “inactive”.

On to `C/C=C1\C(=O)C[C@H]2[C@@H]3CCC4=CC(=O)CC[C@]4(C)[C@H]3CC[C@]12C`, for which the Potency result was “inactive”. As for `C=C(C)c1ccccc1`, the Potency result is “inactive”. On the same count and under the same terms, with `O=C1OC(O)C(C(Cl)Cl)=C1Cl` (centres undefined) the figure was 20 µM (active).
